Structures can show the parent of a compound that is named as a salt.
The compounds below were run on primary human hepatic stellate cells (donor 1) (assay: PSMB2 reference mRNA level vs DMSO (fold); higher = more PSMB2 expression). Conditions: 48 h.
Protocol: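 Secondary qRT-PCR screen in primary human HSCs (donor 1), 384-well plates, with compounds dispensed in quadruplicate and incubated for 48 h. Cells-to-CT lysates were used for multiplexed TaqMan qPCR of ACTA2 or COL1A1 with PSMB2 as reference. Fold changes versus DMSO come from a linear model (Ct_gene ~ Ct_PSMB2 + plate + chemical). A hit is defined as COL1A1 and ACTA2 FC <0.5 (FDR <0.05) with PSMB2 between 0.2 and 2.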

Going from `C[C@@H]1O[C@@H](O[C@H]2C[C@@H](O)[C@]3(CO)[C@H]4[C@H](O)C[C@]5(C)[C@@H](C6=CC(=O)OC6)CC[C@]5(O)[C@@H]4CC[C@]3(O)C2)[C@H](O)[C@H](O)[C@H]1O` [Ouabain] (33.3333 µM) to `C[C@]12CC[C@H](O)C[C@H]1CC[C@@H]1[C@@H]2CC[C@]2(C)[C@@H](C3=CC(=O)OC3)CC[C@]12O` [Digitoxigenin] (33.3333 µM), the “PSMB2 reference mRNA level” value falls from 1.24 to 0.954.

Compared with `CC(C(=O)OC1CC2CCC(C1)N2C)c1ccc(Br)cc1` (centres undefined) [PG-9 maleate] (33.3333 µM), `CN1[C@@H]2CC[C@H]1C[C@@H](OC(c1ccc(F)cc1)c1ccc(F)cc1)C2` [3 α-Bis-(4-fluorophenyl) methoxytropane hydrochloride] (33.3333 µM) is lower in “PSMB2 reference mRNA level” value: 1.01 for the first, 0.247 for the second.

Going from `O=C1C2CCN(CC2)C1(CO)CO` (90 µM) to `CN(C(=O)Cc1ccc(Cl)c(Cl)c1)[C@H](CN1CCCC1)c1ccccc1` [ICI-199,441 hydrochloride] (33.3333 µM), the “PSMB2 reference mRNA level” value rises from 0.115 to 0.128.

First: CC1=NCCc2c1[nH]c1cc(O)ccc21 [Harmalol hydrochloride dihydrate] (24.4333 µM)
Second: COc1ccc2[nH]cc(C3=CCNCC3)c2c1 (33.3333 µM)
The “PSMB2 reference mRNA level” value of the first is lower: 0.715 for the first, 1.01 for the second.

Compared with `O=[N+]([O-])/C=C/c1ccc2c(c1)OCO2` (3.7 µM), `COc1ccc2c(c[n+](C)c3c4cc5c(cc4ccc23)OCO5)c1OC` (6.66667 µM) is lower in “PSMB2 reference mRNA level” value: 1 for the first, 0.187 for the second.

Compared with `Fc1cc(F)c2c(c1)[C@H]1C=CC[C@H]1C(c1cccnc1)N2` (some centres undefined) [Golgicide A] (33.3333 µM), `O=c1[nH]c2ccccc2n1C1CCN(CCCC(c2ccc(F)cc2)c2ccc(F)cc2)CC1` [Pimozide] (33.3333 µM) is lower in “PSMB2 reference mRNA level” value: 0.431 for the first, 0.0111 for the second.

Going from `CCN(CC)CCO[C@H]1CC[C@@]2(C)C(=CC[C@@H]3[C@@H]2CC[C@]2(C)C(=O)CC[C@@H]32)C1` (33.3333 µM) to `CC1=C(CC/C(C)=C/CCC2=CC[C@H](C3=CC(=O)O[C@H]3O)O[C@H]2O)C(C)(C)CCC1` [Manoalide] (40 µM), the “PSMB2 reference mRNA level” value rises from 0.278 to 1.84.

Going from `CO[C@H]1CC[C@@H](O[C@H]2C[C@H]([C@]3(C)CC[C@]4(C[C@H](O)[C@@H](C)[C@@H]([C@@H](C)/C=C(\C)C(=O)[C@H](C)C[C@H](C)C(=O)O)O4)O3)O[C@]3(O[C@@H]([C@H]4O[C@@](O)(CO)[C@H](C)C[C@@H]4C)C[C@@H]3C)[C@@H]2C)O[C@@H]1C` [Nanchangmycin] (11.1 µM) to `CCCCCCCCCCCCCC(=O)O[C@@H]1[C@@H](C)[C@@]2(O)[C@@H](C=C(CO)C[C@]3(O)C(=O)C(C)=C[C@@H]23)[C@@H]2C(C)(C)[C@]12OC(C)=O` [Phorbol 12-myristate 13-acetate] (27.0333 µM), the “PSMB2 reference mRNA level” value falls from 0.936 to 0.829.

Compared with `CC1=C(O)C(=O)C=C2C1=CC=C1[C@@]2(C)CC[C@@]2(C)[C@@H]3C[C@](C)(C(=O)O)CC[C@]3(C)CC[C@]12C` [Celastrol] (3.33333 µM), `CC[C@H]1CN2CCc3cc(OC)c(OC)cc3[C@@H]2C[C@@H]1C[C@H]1NCCc2cc(OC)c(OC)cc21` [Emetine] (12.0333 µM) is lower in “PSMB2 reference mRNA level” value: 0.633 for the first, 0.628 for the second.

With `C[C@H](N)Cn1ccc2cc(F)c(Cl)cc21` [Ro 60-0175 fumarate] (33.3333 µM) the “PSMB2 reference mRNA level” value was 0.297.
